From PubChem BioAssay
Most compounds without a hit are left out; they make up all but 18% or so of the library.
HepG2 tox – qHTS for Inhibitors of TGF-b: Cytotox Counterscreen; HepG2 CAGA-GFP viability, ATP luminescence, 18 h; Potency, µM (highest dose often 46.1 µM), inactives show at the highest dose activity change, negative = cytotoxicity, hits mostly cytotoxic; hit rate 0.76% among 410,000; note: potency is the fitted concentration of half-maximal effect
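HepG2 CAGA-GFP cells (1000/well, DMEM with 1% FBS) received compound, then TGF-beta at 500 pg/mL final, and were incubated 18 hours at 37 degrees C. Viability was read by CellTiter-Glo luminescence. Media-only wells were set as complete cell-killing and DMSO as no toxicity.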
DT40 TDP1 no CPT – qHTS for Inhibitors of human tyrosyl-DNA phosphodiesterase 1 (TDP1): qHTS in cells in absence of CPT. hit rate 15% among 420,000. Potency, µM (series often up to 46.2 µM), inactives show at the top dose activity change, negative = growth inhibition, most hits filed as inhibitors. DT40 Tdp1-/- hTDP1 cells, no CPT, ATP luminescence, 48 h; note: potency is the fitted concentration of half-maximal effect; % is set by controls: 0 for no effect and ±100 for the full control effect; nearly all actives have a fitted effect of over 55% in size
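A cellular qHTS used chicken DT40 cells lacking endogenous Tdp1 but carrying stably transfected human TDP1. Compounds were applied without camptothecin, and cell growth kinetics were judged by ATP-dependent luminescence after ≥48 hr.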
TGFb inhibitor – qHTS for Inhibitors of TGF-b; HepG2 CAGA-GFP TGF-b/SMAD3 reporter, GFP fluorescence, 18 h; TGF-beta stimulated, 500 pg/mL final; Potency, µM (titrated, usually from 46.1 µM), for inactives: at the top dose activity, negative = inhibition, usual class: inhibitors; hit rate 1.2% among 410,000; note: potency is the fitted concentration of half-maximal effect; % is set by controls: 0 for no effect and ±100 for the full control effect; nearly all actives have a fitted effect of over 65% in size
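First, reporter cells (HEPG2 CAGA-GFP) rested 2 h at 37 degrees C. Next, compounds were pinned in and TGF-beta added to 500 pg/mL final. After 18 h, GFP was imaged per cell and summed per well.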
IL1B secr inh – qHTS for Inhibitors of Inflammasome Signaling: IL-1-beta AlphaLISA Primary Screen | AID 743279, 2014 | hit rate 4.7% among 360,000 | THP-1 LPS/ATP IL-1B secretion, AlphaLISA, 16 h; hits give low values | activity change, % at 57.5 µM; in the data active = activity change below about -50%; inconclusive = mostly about -30% to -49%; note: % is set by controls: 0 for no effect and ±100 for the full control effect
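Secreted IL-1B measured by AlphaLISA bead assay after 16 h compound exposure of THP-1 cells; compounds (final up to 57.5 uM) added 1 h before LPS (250 ng/mL) and ATP (1.25 mM) stimulation; lower signal means less secretion.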
TDP1 block – qHTS Assay for Inhibitors of Tyrosyl-DNA Phosphodiesterase (TDP1). Tyrosyl-DNA phosphodiesterase 1 (Homo sapiens), Q9NUW8. recombinant TDP1, AlphaScreen DNA substrate cleavage. Potency, µM (highest dose often 130 µM), for inactives: top-dose activity change, negative = inhibition, usual class: inhibitors. hit rate 0.28% among 350,000; note: potency is the fitted concentration of half-maximal effect; % is set by controls: 0 for no effect and ±100 for the full control effect; nearly all actives have a fitted effect of over 40% in size
Target sequence (Q9NUW8 whole entry, looked up): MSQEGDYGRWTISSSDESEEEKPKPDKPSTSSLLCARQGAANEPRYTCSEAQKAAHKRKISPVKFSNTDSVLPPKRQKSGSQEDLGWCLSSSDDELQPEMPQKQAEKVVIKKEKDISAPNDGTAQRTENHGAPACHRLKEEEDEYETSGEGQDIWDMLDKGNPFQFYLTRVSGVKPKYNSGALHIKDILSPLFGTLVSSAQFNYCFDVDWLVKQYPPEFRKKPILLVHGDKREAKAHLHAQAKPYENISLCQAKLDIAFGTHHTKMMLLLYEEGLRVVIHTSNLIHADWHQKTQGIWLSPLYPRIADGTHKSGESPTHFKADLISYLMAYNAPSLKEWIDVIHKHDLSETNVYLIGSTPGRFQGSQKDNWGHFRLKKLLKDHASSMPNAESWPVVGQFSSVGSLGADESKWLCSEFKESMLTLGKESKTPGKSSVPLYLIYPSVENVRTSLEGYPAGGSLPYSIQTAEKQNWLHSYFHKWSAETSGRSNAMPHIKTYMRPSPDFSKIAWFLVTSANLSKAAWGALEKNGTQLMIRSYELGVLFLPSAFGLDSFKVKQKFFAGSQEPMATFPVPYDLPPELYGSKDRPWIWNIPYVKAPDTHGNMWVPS
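Steps: enzyme plus compound, 15 min RT; add biotin/phosphotyrosine-FITC oligonucleotide (15 nM final), react 5 min; add donor/acceptor beads (10 ug/ml final), 10 min; read AlphaScreen. Tdp1 at 1 nM final.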
DT40 TDP1 CPT – qHTS for Inhibitors of human tyrosyl-DNA phosphodiesterase 1 (TDP1): qHTS in cells in presence of CPT | hit rate 12% among 420,000 | Potency, µM (doses to about 46.2 µM), for inactives: at the top dose activity change, negative = growth inhibition, usual class: inhibitors | chicken DT40 Tdp1-/-;hTDP1 cells + 20 nM CPT, ATP luminescence, 48 h; note: potency is the fitted concentration of half-maximal effect; % is set by controls: 0 for no effect and ±100 for the full control effect; nearly all actives have a fitted effect of over 55% in size
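Chicken DT40 Tdp1-/- cells stably complemented with human TDP1 were seeded at 400 cells/well in medium containing 20 nM camptothecin, exposed to pin-transferred compounds, and grown at 37 °C for at least 48 hr. Viability was read as ATP luminescence.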
The depositor's hits bear a star; ! = not confirmed by another sample; [ ] = remark or other dose. Unless noted, calls come from the whole dose curve; as a rule, active = well fitted curve in the direction sought with a large enough effect; inconclusive = small, poorly fitted or top-dose-only effect, or another doubt; inactive = no such curve, though single readings can be large; an effect the other way counts as inactive or inconclusive.

Screening C[C@@H]1CN([C@@H](C)CO)C(=O)CCCn2nncc2CO[C@H]1CN(C)Cc1cccc(C(F)(F)F)c1 returned HepG2 tox 3%, DT40 TDP1 no CPT -2%, TGFb inhibitor 11%, IL1B secr inh 24 and DT40 TDP1 CPT 1%.
For CCOC(=O)C(c1ccccc1)N1CCN(c2ccc(OC)cc2)CC1 (centres undefined) the results were HepG2 tox -33%, DT40 TDP1 no CPT inconclusive, TGFb inhibitor 3%, IL1B secr inh 11, TDP1 block 11% and DT40 TDP1 CPT -3%.
For Cc1ccccc1-n1nc2c(c1NC(=O)c1ccc3c(c1)OCO3)CS(=O)(=O)C2 the results were HepG2 tox 7%, DT40 TDP1 no CPT 7%, TGFb inhibitor 5%, IL1B secr inh 0, TDP1 block 4% and DT40 TDP1 CPT -9%.
O=C(CCl)N(C/C=C/c1ccccc1)c1ccc2c(c1)OCCO2 was read as HepG2 tox -2%, DT40 TDP1 no CPT 6.5µM*, TGFb inhibitor inconclusive, IL1B secr inh -115*, TDP1 block 5% and DT40 TDP1 CPT 3.7µM*.
For COc1cc(/C=N/NC(=O)c2ccccn2)ccc1OC(=O)c1ccc(Br)cc1 the results were HepG2 tox 2%, DT40 TDP1 no CPT inconclusive, TGFb inhibitor 4%, IL1B secr inh 0, TDP1 block 1% and DT40 TDP1 CPT 18µM*.
`Cc1nn(CC(=O)NCCc2ccccc2)c(=O)c2nn(-c3ccccc3)c(C)c12` gave HepG2 tox 0%, DT40 TDP1 no CPT -21%, TGFb inhibitor -26%, TDP1 block 4% and DT40 TDP1 CPT -9%.
Screening COC(=O)CC(NC1CCN(c2nc(C)c3cc4c(cc3n2)CCC4)CC1)C(=O)OC (centres undefined) returned DT40 TDP1 no CPT 2% and DT40 TDP1 CPT 14%[9.04 µM].
`CC(=O)Nc1cccc(C(=O)/C=C/c2ccc(N(C)C)cc2)c1` gave HepG2 tox -7%, DT40 TDP1 no CPT inconclusive, TGFb inhibitor 104%, IL1B secr inh inconclusive, TDP1 block -13% and DT40 TDP1 CPT 3%.
CN(C)c1ccc(CNC(=O)CN2CCSc3ccc(S(=O)(=O)N(C)C)cc32)cc1 was read as HepG2 tox -20%, TGFb inhibitor -26% and TDP1 block 8%.
For O=C(Nc1ncnc2sc3c(c12)CCCC3)c1ccncc1 the results were HepG2 tox -6%, DT40 TDP1 no CPT -23%, TGFb inhibitor -3%, IL1B secr inh 0, TDP1 block 5% and DT40 TDP1 CPT 10%.
`Nc1ccc2c(c1)OC1(CCCCC1)O2` gave HepG2 tox 17%, DT40 TDP1 no CPT 16µM*, TGFb inhibitor -6%, IL1B secr inh 9, TDP1 block 5% and DT40 TDP1 CPT inconclusive.
CN1CCC(=NNc2ncnc3sc4c(c23)CCCC4)CC1 was read as HepG2 tox -25%, DT40 TDP1 no CPT 21µM*, TGFb inhibitor -12%, IL1B secr inh -7, TDP1 block 5% and DT40 TDP1 CPT 16µM*.
For COc1ccccc1NC(=O)c1sc2nc(C)c(C(=O)Nc3ccc(C)cc3C)c(-c3cccs3)c2c1N the results were HepG2 tox 1%, DT40 TDP1 no CPT -7%, TGFb inhibitor 30%, TDP1 block -2% and DT40 TDP1 CPT -2%.
Screening O=C(COc1ccccc1)Nc1nnc(-c2ccc3c(c2)CCCC3)o1 returned HepG2 tox -42%, DT40 TDP1 no CPT -18%, TGFb inhibitor -25%, IL1B secr inh -18, TDP1 block 13% and DT40 TDP1 CPT -24%.
O=C(Nc1ccc2oc(Cc3ccc(Cl)cc3)nc2c1)c1cccnc1 was read as HepG2 tox -28%, DT40 TDP1 no CPT inconclusive, TGFb inhibitor inconclusive, IL1B secr inh -67*, TDP1 block -3% and DT40 TDP1 CPT inconclusive.
For Cc1cccc(C(=O)N2CCC(=O)N([C@H](COCc3cccc(C(F)(F)F)c3)Cc3ccccc3)CC2)c1 the results were DT40 TDP1 no CPT 16µM*, IL1B secr inh -1, TDP1 block 6% and DT40 TDP1 CPT inconclusive.
Screening Cc1cc(=O)c2c(O)c3c(O)cc(=O)c4c3c3c(cc(O)c1c23)C(C)(C)C=4O returned DT40 TDP1 no CPT 0.73µM*, TDP1 block 8% and DT40 TDP1 CPT 1µM*!.
For COc1ccccc1CNC(=O)C(NC(=O)Nc1ccccc1)C(C)C (centres undefined) the results were HepG2 tox 7%, DT40 TDP1 no CPT -22%, TGFb inhibitor 0%, IL1B secr inh 29, TDP1 block 2%[0.0935 µM] and DT40 TDP1 CPT 3%.
Cn1c(=O)c2c([nH]c(OCc3ccc(Cl)cc3Cl)[n+]2Cc2ccc(F)cc2)n(C)c1=O was read as HepG2 tox 23%, DT40 TDP1 no CPT inconclusive, TGFb inhibitor 35%, IL1B secr inh 2 and DT40 TDP1 CPT inconclusive.
Screening C=C(C(=O)c1ccccc1)C(C)C(=C)C(=O)c1ccccc1 returned HepG2 tox 7.9µM*, DT40 TDP1 no CPT 5.8µM*, TGFb inhibitor inconclusive, IL1B secr inh -103*, TDP1 block -5% and DT40 TDP1 CPT 5.8µM*.
Screening COc1ccc(NC(=O)c2cc(OCCCN(C)C)nn2Cc2ccccc2)cc1 returned TDP1 block 10%.
O=C(NCc1ccco1)/C(=C/c1ccccc1F)NC(=O)c1ccccc1 was read as HepG2 tox 3%, DT40 TDP1 no CPT 21%, TGFb inhibitor 4%, IL1B secr inh -8, TDP1 block 1% and DT40 TDP1 CPT 16%.
Screening COc1ccc(-c2nsc(NC(=O)c3oc4cc(C)c(C)cc4c3C)n2)cc1 returned HepG2 tox -15%, DT40 TDP1 no CPT -12%, TGFb inhibitor 0%, TDP1 block -2% and DT40 TDP1 CPT -6%.
`COC(=O)[C@H](Cc1ccccc1)NC(=O)N1Cc2ccccc2C[C@H]1C(=O)OC` gave HepG2 tox 24%, DT40 TDP1 no CPT inconclusive, TGFb inhibitor -2%, IL1B secr inh -7 and DT40 TDP1 CPT -29%.
